# This is a sample that favours compounds with a hit; in the whole collection about 4.8% have one here.
# tim23-1 inh = tim23-1 yeast growth inhibition; S. cerevisiae tim23-1 growth, BacTiter-Glo luminescence, 24 h; inhibition, % at 20 µM; 330,000 compounds, 1.3% hits; AID 463212;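 active = growth inhibition of the mutant yeast at or above 50%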;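 also: temperature-sensitive mutant grown at 25 °C; plate controls were DMSO-treated mutant yeast for no effect and medium wells lacking yeast for full effect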
# PfHsp90 set2 = growth inhibition of yeast expressing Plasmodium Hsp90; S. cerevisiae expressing PfHsp90, BacTiter-Glo ATP, 48 h; yeast lacking PDR1 and PDR3 efflux regulators; inhibition, % at 9.4 µM; 310,000 compounds, 0.32% hits; AID 504621;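 active = every replicate shows inhibition above about 80%, whatever the replicate mean, limit read from the data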;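 also: 0% = DMSO neutral controls and 100% = 20 µM radicicol positive controls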
# NALP1 inh = NALP1 inhibition; S. cerevisiae NALP1/ASC/caspase-1 growth, X-gal OD620, 72 h; inhibition, % at 10 µM; 280,000 compounds, 0.61% hits; AID 2071; in the data active = inhibition mostly above about 24%, no sharp cut-off; inactive = mostly below about 32%
# tim10-1 inh = tim10-1 yeast growth inhibition; inhibition, % at 20 µM; S. cerevisiae tim10-1 ts strain growth, BacTiter-Glo, 24 h; AID 463190; 330,000 compounds, 2.2% hits;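 active = inhibition of at least 40%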;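 also: mutant grown at 25 °C; 0% = DMSO wells with yeast and 100% = wells holding no yeast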
# TIM10 inh = growth inhibitors of TIM10 yeast strain; 330,000 compounds, 1.4% hits; inhibition, % at 10 µM; S. cerevisiae TIM10 strain growth, BacTiter-Glo luminescence, 24 h;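 active = inhibition of 40% or more at the single tested concentration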;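 also: wild-type TIM10 isogenic control strain grown at permissive 25 °C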
# SKKanGAS inh = blocks kanamycin growth of S. pyogenes SKKanGAS strain. inhibition, % at 7.5 µM. 300,000 compounds, 1.3% hits. AID 1662. BacTiter-Glo, 6 h;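 active = mean replicate score, as percent of positive control median, at least 50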;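 also: strain carries kanamycin resistance gene driven by streptokinase promoter and grows in 40 µg/ml kanamycin; loss of luminescence reflects streptokinase promoter inhibition or plain growth inhibition; 0% = median of DMSO wells and 100% = positive control at its reference dose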
# TIM10 conf = confirmation of TIM10 yeast growth inhibitors | shares compounds with TIM10 inh | S. cerevisiae tim10 strain growth, BacTiter-Glo luminescence, 24 h | inhibition, % at 10 µM | 4,600 compounds, 63% hits;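 active = inhibition of yeast growth at or above a set limit in either of two replicates at 10 µM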;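 also: this counterscreen used the strain with wild-type TIM10; 0% = yeast with DMSO and 100% = medium wells lacking yeast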
# An asterisk follows results filed as active; . = no result shown.
SMILES,tim23-1 inh,PfHsp90 set2,NALP1 inh,tim10-1 inh,TIM10 inh,SKKanGAS inh,TIM10 conf
CC(C)(C)c1cc(NC(=O)Nc2ccc(Cl)cc2Cl)no1,27,1,.,34,42*,7,43*
CCOC(=O)c1nc(Nc2ccc(OC)cc2)c2ccccc2n1,27,-2,3,38,-3,0,.
C/C=C(/C)C(=O)OC1c2c(ccc3ccc(=O)oc23)OC(C)(C)C1OC(C)=O (stereo unspecified),34,28,11,39,42*,3,2
C/C(CCc1oc2ccc(Br)cc2c1-c1ccc(C)o1)=N/O,33,-2,25,37,39,-6,.
O=C1CSC(c2ccccc2Br)N1c1ccc(Cl)cn1 (stereo unspecified),49,.,21,27,41*,9,29
COc1ccc(CNS(=O)(=O)c2ccc3c(c2)N(C(C)=O)CCO3)cc1,10,18,16,18,46*,4,1
O=C(NN1C(=O)C2C3C=CC(C3)C2C1=O)c1cccc(Cl)c1 (stereo unspecified),13,11,17,7,-4,3,.
CCn1c(CNc2ccc(Cl)cc2)nnc1SCC(=O)OC1CCCCC1,20,20,15,32,45*,4,-8
CCC(C)NC(=O)c1cc2c(=O)n3ccccc3nc2s1 (stereo unspecified),26,18,-16,21,-3,-15,.
O=C(NC1CCCCCCC1)c1cnccn1,2,0,-22,11,-2,-1,.
COCCCN(CCNC(=O)c1ccc(NC2=NC3CS(=O)(=O)CC3S2)cc1)Cc1ccco1 (stereo unspecified),-10,18,-9,-16,-3,3,.
COc1ccc(CCNC(=O)CCCc2ccccc2)cc1,6,6,6,-9,4,-4,.
CCOC(=O)C1=C(C)NC(C)=C(C(=O)OC)C1c1cccc([N+](=O)[O-])c1 (stereo unspecified),23,11,22,16,12,-5,.
Cc1oc(C)c(C(=O)O)c1C(=O)O,-10,-1,11,5,-2,-13,.
O=C1Nc2ccccc2S/C1=C\C(=O)N1CCCC1,0,.,-3,9,9,-3,.
Cc1sc2ncnc(-n3nnc4ccccc43)c2c1C,-4,.,7,28,-17,-5,.
Cc1ncc(CC(=O)n2cc(C(=O)c3cc(F)ccc3O)cn2)s1,22,13,-8,13,21,-1,.
Cc1cccc(Cl)c1OCCCN1CCOCC1,8,6,2,-4,-15,-3,.
COc1ccc(NC(=O)N2CCN(c3nc(-c4cccc(OC)c4)cs3)CC2)cc1,25,-9,7,21,40*,14,29*
Nc1ccc(-c2nc3ccc(-c4nc5ccccc5o4)cc3[nH]2)cc1,32,9,2,31,55*,2,0
CCOC(=O)c1c(C)[nH]c(C(=O)COC(=O)CNS(=O)(=O)c2ccc(C)cc2)c1C,9,-22,.,4,71*,.,7
COc1ccc(-n2cc(-c3ccccc3)c3c(=O)[nH]cnc32)cc1,46,-26,15,34,51*,-6,46*
O=C(NC(=S)NNC(=O)c1ccccc1O)c1cccc([N+](=O)[O-])c1,20,11,-10,-18,42*,29,56*
CCCCCCC(=O)N=Nc1c(O)[nH]c2ccc([N+](=O)[O-])cc12,10,10,-2,14,7,0,.
CCCn1cnc2cc(NC(=O)c3cccs3)ccc21,49,-2,-25,24,61*,-17,42*
SMILES,tim23-1 inh,PfHsp90 set2,NALP1 inh,tim10-1 inh,TIM10 inh,SKKanGAS inh,TIM10 conf
Cc1ccc(C(=O)NNC(=S)NC(=O)c2ccc(Cl)cc2)cc1,36,-8,-4,38,48*,100*,31*
O=C(c1ccc(Cl)cc1)c1cc(-c2ccccn2)c(N2CCOCC2)s1,39,-10,12,37,40*,-5,16
Cc1ccc(/C(O)=C/c2nc3ccccc3oc2=O)cc1,-18,.,24,-30,-5,4,.
COc1cc(/C=C(\C#N)C(=O)NCC2CCCO2)ccc1OCC(N)=O (stereo unspecified),4,.,-7,18,-3,4,.
COc1ccccc1OCCCc1c(C)n[nH]c1C,-50,36,43*,21,52*,-6,51*
Cc1cc(C)c(N(C(=O)CN2C(=O)c3ccccc3S2(=O)=O)C(C(=O)NCC2CCCO2)c2ccc(F)cc2)c(C)c1 (stereo unspecified),8,6,23,33,8,14,.
Cc1c(Cl)cccc1NC(=S)NCc1ccccc1Cl,25,0,18,38,9,7,.
Cc1ccc(S(=O)(=O)Cn2nnnc2C(CC(C)C)N2CCN(C(=O)c3ccco3)CC2)cc1 (stereo unspecified),26,-6,36,10,25,3,.
c1ccc2[nH]c(NC3=NCCC3)nc2c1,1,9,-2,17,41*,29,-26
CC1CCCN(C(=O)N2c3ccccc3Sc3ccccc32)C1 (stereo unspecified),20,18,16,17,-7,-4,.
N#CC(Nc1ccccc1)c1ccccc1OCc1ccccc1 (stereo unspecified),32,.,-10,18,42*,7,15
CCOC(=O)Nc1cccc(OCC(=O)Nc2ccccc2OC)c1,46,-15,.,34,42*,-6,15
Cc1cc(C)c(NC(=S)NCCCSC2CCCCC2)c(C)c1,18,-8,2,35,42*,9,27
CCOC(=O)CSc1nnc(CNC(=O)c2ccc(S(=O)(=O)N(C)C)cc2)n1C,17,11,14,-3,-6,4,.
CN(C(=S)Nc1ccc(SC(F)F)cc1)C(c1ccccc1)c1ccccc1,19,3,-6,19,42*,22,40*
CC(=O)Cn1c(N2CCC(Cc3ccccc3)CC2)nc2c1c(=O)[nH]c(=O)n2C,3,-7,-5,8,9,6,.
O=C(Nc1ccccc1C(=O)NCCCn1ccnc1)c1ccccc1,15,15,2,6,-1,5,.
COc1ccc(/C(N)=N/OC(=O)c2cccc([N+](=O)[O-])c2C)cc1OC,23,-10,7,35,19,-3,.
CCOc1cc(/C=N/Nc2nc(Nc3ccccc3)nc(N3CCCCC3)n2)ccc1OCC(=O)O,21,3,-7,30,19,31,.
CC1CCN(C(=O)c2ccc(NC3=C(Cl)C(=O)N(Cc4ccccc4)C3=O)cc2)CC1,40,.,.,22,41*,.,42*
O=C(Nc1ccc2c(c1)nc1n2CCSC1)c1ccco1,47,.,-14,31,60*,-4,53*
Cc1ccccc1C(=O)Nc1scc(-c2ccc(Br)cc2)c1C(=O)O,47,12,.,22,53*,86*,42*
